Source: PubChem BioAssay (NCATS)
Inconclusive results are not listed. Activity calls are given as the source filed them. Calls follow the shape of the dose curve; as a rule, active = well fitted curve in the direction sought with a large enough effect; inconclusive = small, poorly fitted or top-dose-only effect, or another doubt; inactive = no such curve, though single readings can be large; an effect the other way counts as inactive or inconclusive.

experiment: Cellular Toxicity (caspase-3) N2a (AID 665); details: N2a cells, luminescence, normalized: DMSO 0%, 10 µM staurosporine 100%; series mostly up to 92.2 µM;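 also: compound exposure lasted 16 h at 37 °C before readout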
Summary of the method: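 Mouse N2a neuroblastoma cells (1500/well) were treated with compounds for 16 h at 37 °C, then caspase-3/7 activity was read by Caspase-Glo luminescence after 1 h at room temperature. Data were normalized to DMSO and 10 uM staurosporine; AC50 from Hill fits.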

SMILES | outcome
c1ccc2c(c1)Nc1ccccc1S2 | inactive
Clc1ccc(COC(Cn2ccnc2)c2ccc(Cl)cc2Cl)cc1 (configuration not stated) | inactive
Oc1ccc(Cl)cc1Cc1ccccc1 | inactive
CNCC(O)c1ccc(O)cc1 (configuration not stated) | inactive
CCCC(C)(COC(N)=O)COC(=O)NC(C)C (configuration not stated) | inactive
N[C@@H](Cc1ccc(N(CCCl)CCCl)cc1)C(=O)O | inactive
Oc1ccccc1-c1ccccc1 | inactive
CCOP(=S)(OCC)Oc1cc(C)nc(C(C)C)n1 | inactive
NCC(O)c1ccc(O)cc1 (configuration not stated) | inactive
OCCOc1ccccc1 | inactive
Oc1cccc2cccnc12 | inactive

experiment: Cellular Toxicity (caspase-3) NIH 3T3 (AID 666); details: NIH 3T3 caspase-3 activation, apoptosis/toxicity, 0% DMSO, 100% is 100 µM tamoxifen; series mostly up to 92.2 µM;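 also: caspase signal read after 16 h compound exposure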
Summary of the method: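 Mouse NIH 3T3 fibroblasts (1000 cells/well) were treated with compound for 16 hr at 37°C in complete medium; caspase-3/7 activity was read by Caspase-Glo luminescence. Normalized to DMSO and 100 uM tamoxifen; AC50 from Hill fits.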

SMILES | outcome
c1ccc2c(c1)Nc1ccccc1S2 | inactive
Clc1ccc(COC(Cn2ccnc2)c2ccc(Cl)cc2Cl)cc1 (configuration not stated) | inactive
Oc1ccc(Cl)cc1Cc1ccccc1 | inactive
C[C@]12C/C(=C/O)C(=O)C[C@@H]1CC[C@@H]1[C@@H]2CC[C@@]2(C)[C@H]1CC[C@]2(C)O | inactive
CNCC(O)c1ccc(O)cc1 (configuration not stated) | inactive
CCCC(C)(COC(N)=O)COC(=O)NC(C)C (configuration not stated) | inactive
Oc1ccccc1-c1ccccc1 | inactive
CCOP(=S)(OCC)Oc1cc(C)nc(C(C)C)n1 | inactive
NCC(O)c1ccc(O)cc1 (configuration not stated) | inactive
OCCOc1ccccc1 | inactive
Oc1cccc2cccnc12 | inactive
